# RORg inh: qHTS for inhibitors of ROR gamma transcriptional activity. Potency, µM (series often up to 53.6 µM), without a hit: top-dose activity change, negative = inhibition, usual class: inhibitors. Drosophila S2 Gal4-RORgamma UAS-luciferase reporter, 20 h. AID 2551, 2010. Nuclear receptor ROR-gamma (Mus musculus), P51450. actives 5.4% (n = 310,000); also: potency is read from the fitted curve at half-maximal effect; % is scaled to controls: 0 for no effect and ±100 for the full control effect; nearly all actives have a fitted effect of over 60% in size
# Target sequence (P51450 whole entry, looked up, the tested form may be a part): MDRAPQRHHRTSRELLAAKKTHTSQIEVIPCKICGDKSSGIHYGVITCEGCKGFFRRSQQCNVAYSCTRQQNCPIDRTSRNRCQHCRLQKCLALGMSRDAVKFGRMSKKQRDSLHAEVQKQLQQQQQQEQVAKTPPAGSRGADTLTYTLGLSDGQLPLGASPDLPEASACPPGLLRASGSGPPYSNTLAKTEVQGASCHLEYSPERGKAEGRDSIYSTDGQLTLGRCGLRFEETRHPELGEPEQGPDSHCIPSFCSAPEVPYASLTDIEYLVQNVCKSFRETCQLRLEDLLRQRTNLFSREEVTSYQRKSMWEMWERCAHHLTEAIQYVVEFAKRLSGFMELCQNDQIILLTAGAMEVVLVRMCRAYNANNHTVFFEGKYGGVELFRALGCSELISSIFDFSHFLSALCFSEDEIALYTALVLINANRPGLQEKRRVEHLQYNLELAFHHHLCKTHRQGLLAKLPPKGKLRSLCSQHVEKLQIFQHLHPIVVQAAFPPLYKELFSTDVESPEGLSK
#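 Stable Schneider cell line, Gal4 DNA-binding domain fused to ROR gamma, UAS-luciferase. Cmpd 1 hr RT → CuSO4 700 uM final → 20 hr RT → luciferase reagent 10 min → luminescence.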
# CBFb-RUNX1 inh: qHTS Assay for Compounds Blocking the Interaction Between CBF-beta and RUNX1 for the Treatment of Acute Myeloid Leukemia | AlphaScreen CBFb-His/RUNX1-biotin binding, biochemical | Potency, µM (series often up to 59.8 µM), for the others: at the top dose activity, negative = inhibition, actives largely listed as inhibitors | 230,000 tested, under 10 active | AID 1477, 2009; also: % of control where 0% means no effect
#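 CBF-beta (His) and RUNX1 (biotin), 30 nM each; 20 min preassociation; + compound, 15 min; + beads 50 ng each (Ni, streptavidin), 90 min; RT; AlphaScreen read.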
# Six1-Eya2 inh: qHTS Assay for Inhibitors of the Six1/Eya2 Interaction; Homeobox protein SIX1 (Homo sapiens) + Protein phosphatase EYA2 (Homo sapiens), …; AlphaScreen GST-Six1/His-Eya2 binding, biochemical; active compounds read low; activity change, % (test concentration not listed); actives 0.56% (n = 360,000); AID 651725, 2012; in the data active = activity change below about -65%; inconclusive = mostly about -30% to -63%; also: % is scaled to controls: 0 for no effect and ±100 for the full control effect
#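 Homogeneous AlphaScreen proximity assay pairing GST-Six1 with His-tagged Eya2 (added as 5X mix: 250 nM and 500 nM) in 50 mM Tris pH 8.0, 300 mM NaCl, 1 mM TCEP. Glutathione donor and nickel acceptor beads; 1 h, 37 °C, dark.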
# Gal4-VP16 FLuc: VP16 counterscreen qHTS for inhibitors of ROR gamma transcriptional activity. AID 2546, 2010. Potency, µM (highest dose often 53.6 µM), inactives show at the highest dose activity, negative = inhibition, hits mostly inhibitors. Drosophila S2 Gal4-VP16 UAS-luciferase, luminescence, 20 h. actives 3.5% (n = 310,000);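 also: Gal4-VP16 expression switched on by copper sulfate through the metallothionein promoter; potency is read from the fitted curve at half-maximal effect; % is scaled to controls: 0 for no effect and ±100 for the full control effect; nearly all actives have a fitted effect of over 50% in size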
# MBNL1 CUG block: qHTS Assay for Inhibitors of MBNL1-poly(CUG) RNA binding | Muscleblind-like protein 1 (Homo sapiens), Q9NR56 | Potency, µM (top dose mostly 57.5 µM), for the others: at the top dose activity change, negative = inhibition, usual class: inhibitors | actives 0.036% (n = 280,000) | TR-FRET MBNL1-His/biotin-(CUG)12 binding, 665/545 ratio | AID 2675, 2010; active = well fitted inhibition curve with a large enough effect in the signal ratio, with a control signal flat, not every such curve was filed as active; inconclusive = small, poorly fitted or top-dose-only effect, or effect the other way, or a change in a side signal; inactive = no such curve, though single readings can be large or run the other way; the % refers to the signal ratio; also: potency is read from the fitted curve at half-maximal effect; % is scaled to controls: 0 for no effect and ±100 for the full control effect
#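 Compound titration spanned 92 nM–58 uM against the MBNL1-His/biotin-(CUG)12 complex. After 60 min at room temperature with 5 nM streptavidin-XL665 and 0.055 ng/ul terbium anti-His, ratiometric 665/545 nm emission (Ex 340 nm) normalized to controls.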
# CtBP-E1A blk: qHTS Assay for Inhibitors of the CtBP/E1A Interaction; CtBP / adenovirus E1A interaction (AlphaScreen); AlphaScreen GST-E1A/His-CtBP binding, 1536-well; active compounds read low; activity change, % (no concentration beside the values); actives 0.49% (n = 340,000); in the data active = activity change below about -65%; inconclusive = mostly about -30% to -63%; also: % is scaled to controls: 0 for no effect and ±100 for the full control effect
#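 Protein mix (5X: 125 nM each GST-E1A, His-CtBP) was incubated with pinned compound 2 h at 37 deg C in dark, in 50 mM Tris pH 8.0 buffer with 300 mM NaCl. Glutathione donor and nickel acceptor beads followed; AlphaScreen signal read after 1 h.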
# * = called active by the depositor; ? = inconclusive; / = not tested or not shown; [ ] = remark or other dose. Compounds with a hit are over-represented: about 5.5% of the library has one in this group of screens. Unless noted, calls follow the shape of the dose curve; as a rule, active = well fitted curve in the direction sought with a large enough effect; inconclusive = small, poorly fitted or top-dose-only effect, or another doubt; inactive = no such curve, though single readings can be large; an effect the other way counts as inactive or inconclusive.
SMILES,RORg inh,CBFb-RUNX1 inh,Six1-Eya2 inh,Gal4-VP16 FLuc,MBNL1 CUG block,CtBP-E1A blk
COc1ccc(/C=N/Nc2snc(SC)c2C#N)cc1OC,33%,-14%,-17,5%,4%,?
CCc1ccc(NC(=O)NCCCN2CCCC2=O)cc1,17%,/,-8,9%,-6%,1
COc1ccc(Cc2nc3ccc(C(=O)N(C)Cc4nccn4C)cc3o2)cc1,/,/,1,/,/,0
CCOC(=O)N1CCN(C(=O)c2ccc3c(=O)n(CCc4ccccc4)c(=S)[nH]c3c2)CC1,7.1µM*,-3%,1,0%,10%,7
COC(=O)C1CC(O)CN1S(=O)(=O)c1cccs1 (centres undefined),12%,3%,8,-7%,-3%,6
O=C(N/N=C/c1cc(Br)c(O)c(Br)c1O)c1ccc2c(c1)OCCO2,4.5µM*,/,-85*,3.2µM*,20%,-97*
CCOC(=O)CSc1nc2ccccc2c(=O)n1-c1ccc(C)cn1,1%,/,0,-20%,-10%,3
Cc1cc(OCC(=O)NC(C)C)ccc1Cl,1%,2%,2,-7%,0%,-3
O=C(CSc1cccc[n+]1[O-])N1CCCCCC1,-22%,0%,6,1%,-2%,-5
Cc1ccc(C2=NC3(CCCCC3)NC2=S)cc1,2µM*,5%,8,4µM*,/,-3
CCC(C)(C)C1CCc2c(sc(N)c2C(N)=O)C1 (centres undefined),?,0%,-3,?,-3%,0
COCC(C)NC(=O)NC1(C(F)(F)F)Oc2ccc(Cl)cc2O1 (centres undefined),10µM*,-1%,-3,11µM*,-12%,3
COCCSc1nnc(NC(=O)c2cc(C(=O)OC)cc([N+](=O)[O-])c2)s1,-35%,5%,12,-4%,0%,19
CCOC(=O)c1cc2c(nc1N)CC(C)(C)OC2,?,2%,18,23%,-24%,3
N=C(N)SCc1cn(-c2ccccc2)nc1-c1ccc(Br)cc1,11µM*,26%,18,?,0%,-5
O=C(CCN1CCN(c2ccccc2)CC1)N/N=C/c1ccccc1O,2µM*,-14%,-70*,6.3µM*,-1%,7
CC1=NC(C)(C)CC2CCC(O)C12 (centres undefined),/,/,0,/,/,1
CC(C)(C)C(=O)NC(=S)Nc1cc(C(F)(F)F)ccc1N1CCOCC1,13µM*,-6%,-13,?,-2%,-1
Cc1cccc(NC(=S)NN2CCOCC2)c1C,11µM*,-11%,0,2%,-5%,4
Cc1cc(C)cc(Cn2cc(CN3CC(N4CCN(C)CC4)CS3(=O)=O)nn2)c1 (centres undefined),/,/,7,/,/,-5
S=c1[nH]nc(CN2CCCC2)n1Cc1ccccc1,11µM*,11%,3,-8%,-1%,-8
CCc1ccc(C(O)(CNCc2ccccc2)c2ccccc2)cc1 (centres undefined),-19%,/,23,13µM*,1%,/

# Screening results (PubChem BioAssay)
